Source: PubChem BioAssay (NCI)
About 79,000 compounds went through this panel and 15% of them were active in at least one assay; those are over-represented in the sample as a whole. The source made the active and inactive calls. No stated cut-off is given here; in the data, active means growth inhibition above about 70%; inactive means the rest.

Assay: NCI Yeast Anticancer Drug Screen. Data for the rad50 strain (AID 155);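 further: 0% = growth of vehicle-only cultures of the same strain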
Conditions: S. cerevisiae rad50 strain growth inhibition; at 50.0 µM; stronger effect = higher value
Method in brief: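 A DNA repair-deficient yeast mutant serves as the test organism; compound-induced growth inhibition is calculated against vehicle-treated cells.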

| SMILES | growth inhibition |
| --- | --- |
| COC(=O)Cc1onc(-c2ccccc2)c1[N+](=O)[O-] | -17.3% (inactive) |
| CCOC(=O)c1ccc2c(c1)Cc1c-2cc(Br)c(N)c1Br | 78.5% (active) |
| O=C(CCl)OCC(CCl)OC(=O)CCl (stereo not given) | -3.6% (inactive) |
| Nc1nc(CCl)nc(N2CCOCC2)n1 | 6.3% (inactive) |
| CC(C)(C)C(=O)CN | -19.4% (inactive) |
| COc1ccc2c(=O)c(-c3ccc(OC)c(OC)c3)c(C)oc2c1 | -0.7% (inactive) |
| COc1ccc(C(=O)OCc2ccccc2CN2CCCCC2)cc1 | -4.75% (inactive) |
| BrCC(Br)c1ccc(C(Br)CBr)cc1 (stereo not given) | 7.65% (inactive) |
| CC(=O)C(C)CCOC1(C)OCCC1C (stereo not given) | -7.4% (inactive) |
| O=C(O)C1CCC(C(=O)O)CC1.[NH-]C1CCCCC1[NH-].[Pt+2] (stereo not given) | 45.6% (inactive) |
| OCC#C[C@@H]1CC[C@H]1C#CCO | 7.3% (inactive) |
| NC1=NS(=O)(=O)Nc2nc(-c3ccc(Cl)cc3)c(-c3ccc(Cl)cc3)nc21 | -16.6% (inactive) |
| Clc1cc(Cl)nc(Cl)n1 | 2.4% (inactive) |
| C[C@@]12CCC3C1C=C1C(=O)c4cc(O)ccc4C(=O)[C@]1(O2)[C@@]3(C)C=O | -10.7% (inactive) |
| COC(=O)/C(C#N)=C/c1cccnc1 | -10.1% (inactive) |
| O=[N+]([O-])c1cc(Cl)ccc1Nc1ccccc1 | 51.3% (inactive) |
| O=C1C2=C(OCCO2)C(=O)C2=C1OCO2 | 12.4% (inactive) |
| c1ccc(CN(CCNc2ccccc2)c2ccccc2)cc1 | 13.2% (inactive) |
| CCOC(=O)/C(=C\c1ccccc1)c1nc2ccccc2[nH]1 | -1.2% (inactive) |
| NCCC(=O)OC1CCCc2c(O)c3c(c(O)c21)C(=O)c1ccccc1C3=O (stereo not given) | 98.8% (active) |

| SMILES | growth inhibition |
| --- | --- |
| CC(CO)(CO)CN1CCCCC1 | -2.25% (inactive) |
| Nc1cc(C(F)(F)F)ccc1[N+](=O)[O-] | 14.2% (inactive) |
| O=C(O)c1ccc(F)c([N+](=O)[O-])c1 | 7.15% (inactive) |
| O=C(NCCCl)NCc1cccc2c1CCCC2 | -12.5% (inactive) |
| O=[N+]([O-])[C@@H]1C[C@@H]2C=C[C@H]1CC2 | 10.1% (inactive) |
| O=C(Nn1c(-c2ccccc2)nc2ccccc2c1=O)c1cccc([N+](=O)[O-])c1 | -27.8% (inactive) |
| CN1C(=O)C(C)(O)Sc2ccccc21 (stereo not given) | -1.2% (inactive) |
| COc1ccc2ccccc2c1C1OC(=O)c2ccccc21 (stereo not given) | 37.8% (inactive) |
| CCCCCCCCCCCCS(=O)(=O)CCC(=O)c1ccco1 | 29.4% (inactive) |
| COc1ccc(C)cc1S(=O)(=O)c1c(Cl)cccc1[N+](=O)[O-] | -5.95% (inactive) |
| CSc1ccc(NC(=S)NN(C)C)cc1 | -22.9% (inactive) |
| CCCCNc1nc(Cl)nc(C(F)(F)F)c1N | 7.35% (inactive) |
| Cc1nc2ccccc2c(=O)n1NC(=S)Nc1cccc(Cl)c1 | 7.35% (inactive) |
| CC1=CCC(C(C)(C)NC(=O)c2ccccc2)C/C1=N/O (stereo not given) | -56.7% (inactive) |
| CC1(C)C(c2ccccc2)=NN(O)c2ccccc21 | -22.3% (inactive) |
| Cc1nccnc1N1CCCCC1 | 19.7% (inactive) |
| COc1ccccc1NC(=O)CC(=O)N1N=C(C)C(N=Nc2ccc(S(N)(=O)=O)cc2)C1=O (stereo not given) | 13.3% (inactive) |
| NC(=O)SCC(N)C(=O)O (stereo not given) | 0.25% (inactive) |
| COC(=O)[C@]1(C)CCC[C@]2(C)c3cc(Br)c(C(C)C)cc3CC[C@H]12 | -18.6% (inactive) |
| COc1cc(OC)c2c(=O)cc(-c3ccc(OC)c(OC)c3OC)oc2c1 | -31.8% (inactive) |

Assay: NCI Yeast Anticancer Drug Screen. Data for the mec2-1 strain (AID 157)
Conditions: S. cerevisiae mec2-1 strain, at 50.0 µM, stronger effect = higher value
Method in brief: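 Yeast mec2-1 mutant treated with compound. Readout: growth inhibition vs vehicle controls.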

| SMILES | growth inhibition |
| --- | --- |
| COC(=O)Cc1onc(-c2ccccc2)c1[N+](=O)[O-] | -12.2% (inactive) |
| CCOC(=O)c1ccc2c(c1)Cc1c-2cc(Br)c(N)c1Br | 3.1% (inactive) |
| O=C(CCl)OCC(CCl)OC(=O)CCl (stereo not given) | 29.1% (inactive) |
| Nc1nc(CCl)nc(N2CCOCC2)n1 | 1.65% (inactive) |
| CC(C)(C)C(=O)CN | -10.1% (inactive) |
| COc1ccc2c(=O)c(-c3ccc(OC)c(OC)c3)c(C)oc2c1 | -1.5% (inactive) |
| COc1ccc(C(=O)OCc2ccccc2CN2CCCCC2)cc1 | -7.25% (inactive) |
| BrCC(Br)c1ccc(C(Br)CBr)cc1 (stereo not given) | -21.6% (inactive) |
| CC(=O)C(C)CCOC1(C)OCCC1C (stereo not given) | 5.25% (inactive) |
| O=C(O)C1CCC(C(=O)O)CC1.[NH-]C1CCCCC1[NH-].[Pt+2] (stereo not given) | -29.9% (inactive) |
| OCC#C[C@@H]1CC[C@H]1C#CCO | -3.3% (inactive) |
| NC1=NS(=O)(=O)Nc2nc(-c3ccc(Cl)cc3)c(-c3ccc(Cl)cc3)nc21 | -17.2% (inactive) |
| Clc1cc(Cl)nc(Cl)n1 | -7.1% (inactive) |
| C[C@@]12CCC3C1C=C1C(=O)c4cc(O)ccc4C(=O)[C@]1(O2)[C@@]3(C)C=O | 2% (inactive) |
| COC(=O)/C(C#N)=C/c1cccnc1 | -7.65% (inactive) |
| O=[N+]([O-])c1cc(Cl)ccc1Nc1ccccc1 | 32.5% (inactive) |
| O=C1C2=C(OCCO2)C(=O)C2=C1OCO2 | 18.4% (inactive) |
| c1ccc(CN(CCNc2ccccc2)c2ccccc2)cc1 | 48.4% (inactive) |
| CCOC(=O)/C(=C\c1ccccc1)c1nc2ccccc2[nH]1 | -13.2% (inactive) |
| NCCC(=O)OC1CCCc2c(O)c3c(c(O)c21)C(=O)c1ccccc1C3=O (stereo not given) | 99.4% (active) |

| SMILES | growth inhibition |
| --- | --- |
| CC(CO)(CO)CN1CCCCC1 | 5.2% (inactive) |
| Nc1cc(C(F)(F)F)ccc1[N+](=O)[O-] | -10.2% (inactive) |
| O=C(O)c1ccc(F)c([N+](=O)[O-])c1 | -16.6% (inactive) |
| O=C(NCCCl)NCc1cccc2c1CCCC2 | 9.75% (inactive) |
| O=[N+]([O-])[C@@H]1C[C@@H]2C=C[C@H]1CC2 | 0.2% (inactive) |
| O=C(Nn1c(-c2ccccc2)nc2ccccc2c1=O)c1cccc([N+](=O)[O-])c1 | -33.9% (inactive) |
| CN1C(=O)C(C)(O)Sc2ccccc21 (stereo not given) | -19.4% (inactive) |
| COc1ccc2ccccc2c1C1OC(=O)c2ccccc21 (stereo not given) | 24.6% (inactive) |
| CCCCCCCCCCCCS(=O)(=O)CCC(=O)c1ccco1 | 20.1% (inactive) |
| COc1ccc(C)cc1S(=O)(=O)c1c(Cl)cccc1[N+](=O)[O-] | -15.4% (inactive) |
| CSc1ccc(NC(=S)NN(C)C)cc1 | -25.3% (inactive) |
| CCCCNc1nc(Cl)nc(C(F)(F)F)c1N | 2.45% (inactive) |
| Cc1nc2ccccc2c(=O)n1NC(=S)Nc1cccc(Cl)c1 | -35.3% (inactive) |
| CC1=CCC(C(C)(C)NC(=O)c2ccccc2)C/C1=N/O (stereo not given) | -43% (inactive) |
| CC1(C)C(c2ccccc2)=NN(O)c2ccccc21 | -15.8% (inactive) |
| Cc1nccnc1N1CCCCC1 | -0.75% (inactive) |
| COc1ccccc1NC(=O)CC(=O)N1N=C(C)C(N=Nc2ccc(S(N)(=O)=O)cc2)C1=O (stereo not given) | -1.65% (inactive) |
| NC(=O)SCC(N)C(=O)O (stereo not given) | -21.4% (inactive) |
| COC(=O)[C@]1(C)CCC[C@]2(C)c3cc(Br)c(C(C)C)cc3CC[C@H]12 | -9.25% (inactive) |
| COc1cc(OC)c2c(=O)cc(-c3ccc(OC)c(OC)c3OC)oc2c1 | -23.6% (inactive) |
